Measured values as given in PubChem BioAssay.
The source made the active and inactive calls.

How the values were obtained:
[1] = test system: PRMT1 (protein arginine N-methyltransferase 1); test: PRMT1 binders on small-molecule microarrays, primary screen, biochemical, small-molecule microarray, 635 nm fluorescence (AID 1088); conditions: small-molecule microarray binding, higher = more signal;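 also: binding of Prmt1 protein to compounds spotted on small-molecule microarray slides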
[2] = yeast growth modulation, basal conditions, primary screen, YJM789 clinical isolate, OD600, 24 h (AID 1089);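 also: growth of clinical yeast isolate S. cerevisiae YJM 789 seeded 1000 cells per well; test concentration not given here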; conditions: S. cerevisiae YJM789 growth, higher = more signal, called active from +8 up or from −8 down
[3] = fission yeast growth modulation, primary screen, strain 972, OD600, 24 h, no modulator (AID 1090);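 also: basal condition with compound alone and no growth modifier present; test concentration not given here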; conditions: S. pombe 972 growth, higher = more signal, called active from +8 up or from −8 down
[4] = S. cerevisiae growth modulation with rapamycin, primary screen, strain BY4716, OD600, 96 h (AID 1091); conditions: higher = more signal, called active from +8 up or from −8 down; also: test concentration not given here
[5] = target: Torsin-1A-interacting protein 2 (Homo sapiens) (UniProt Q8NFQ8); test: LULL1 binders on small-molecule microarray, primary screen, cell lysate, human LULL1 lysate, 635/667 nm fluorescence (AID 1092); conditions: hLULL1 lysate binding, 635 nm fluorescence, higher = more signal;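 also: probe is lysate of COS7 cells overexpressing human LULL1; score merges per-feature 667 nm fluorescence with signal-to-noise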
[6] = E. coli growth modulation, two-sided OD650, primary screen, E. coli filamentation project, strain DRC41, 24 h (AID 1093); conditions: OD650, 24 h, higher = more signal, called active from +8 up or from −8 down;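 also: MC1000 strain lacking acrAB efflux and sulA so SOS filamentation is blocked; test concentration not given here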
[7] = small-molecule microarray binders of probe aLefty2, primary screen, biochemical, biotinylated probe, 635/667 nm fluorescence (AID 1094); conditions: higher = more signal;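 also: score merges spot fluorescence near 667 nm with spot signal-to-noise ratio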
[8] = test system: Noggin (protein binding on small-molecule microarray); test: Noggin binders on small-molecule microarray, primary screen, biochemical, 635/667 nm fluorescence (AID 1095); conditions: 635 nm fluorescence, higher = more signal;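 also: score merges 667 nm feature fluorescence with signal to noise over triplicate slides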
[9] = target: Neurogenic locus notch homolog protein 3 (Homo sapiens) (UniProt Q9UM47); test: NOTCH3 binders on small-molecule microarray, primary screen, biochemical, 635/667 nm fluorescence (AID 1096); conditions: NOTCH3 binding, 635 nm fluorescence, higher = more signal
[10] = small-molecule microarray binders of probe aEGFR, primary screen, biochemical, biotinylated probe, 635/667 nm fluorescence (AID 1097); conditions: higher = more signal;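 also: probe is a biotinylated anti-EGFR antibody binding compounds printed on slides; score combines fluorescence near 667 nm and signal to noise of each spot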
[11] = test system: Plasmodium falciparum Sir2 (PF13_0152, Sir2A); test: pfSir2 binders on small-molecule microarrays, primary screen, biochemical, small-molecule microarray, 635 nm fluorescence (AID 1098); conditions: small-molecule microarray binding, fluorescence 635 nm; higher = more signal;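 also: score merges spot fluorescence intensity with its signal-to-noise ratio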
[12] = small-molecule microarray binders of probe aDKK1, primary screen, biochemical, biotinylated probe, 635/667 nm fluorescence (AID 1099); conditions: higher = more signal;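 also: score merges 667nm spot fluorescence with signal to noise across triplicate slides; reference of the scale not given here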
[13] = small-molecule microarray binders of probe aCHRDL2, primary screen, biochemical, biotinylated probe, 635/667 nm fluorescence (AID 1100); conditions: higher = more signal
[14] = splicing luciferase reporter signal modulators, primary screen, spliceosome inhibition project, cell-based, HEK293, splice +/- reporter (AID 1101); conditions: luminescence, 24 h, higher = more signal, called active from +8 up or from −8 down;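 also: HEK293 cells carrying a splicing-competent luciferase reporter gene; test concentration not given here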
[15] = target: Fibroblast growth factor 10 (Homo sapiens) (UniProt O15520); test: FGF10 binders on small-molecule microarrays, primary screen, biochemical, small-molecule microarray, 635 nm fluorescence (AID 1102); conditions: FGF10 binding, fluorescence 635 nm, higher = more signal
[16] = test system: glycogen synthase kinase-3 (GSK3A per assay name; protocol says GSK3B); test: GSK3 binders on small-molecule microarrays, primary screen, biochemical, small-molecule microarray, 635 nm fluorescence, GSK3A (AID 1103); conditions: small-molecule microarray binding, fluorescence 635 nm; higher = more signal; also: the record names both GSK3A and GSK3B
[17] = target: Epidermal growth factor receptor (Homo sapiens) (UniProt P00533); test: EGFR binders on small-molecule microarrays, primary screen, biochemical, small-molecule microarray, 635 nm fluorescence (AID 1104); conditions: EGFR binding, higher = more signal;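 also: score merges 667 nm emission intensity with spot signal to noise over triplicate slides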
[18] = target: Follistatin-related protein 3 (Homo sapiens) (UniProt O95633); test: FSTL3 binders on small-molecule microarrays, primary screen, biochemical, small-molecule microarray, 635 nm fluorescence (AID 1105); conditions: FSTL3 binding, higher = more signal;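 also: score merges emission near 667 nm and signal to noise per printed spot across three slides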
[19] = target: Dickkopf-related protein 1 (Homo sapiens) (UniProt O94907); test: DKK1 binders on small-molecule microarrays, primary screen, biochemical, small-molecule microarray, 635 nm fluorescence scan (AID 1106); conditions: DKK1 binding, higher = more signal;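 also: score merges emission near 667 nm with signal to noise over three replicate slides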
[20] = test system: Inhibin beta A chain (activin A); test: INHBA (activin A) binders on microarrays, primary screen, biochemical, small-molecule microarray, 635 nm fluorescence scan (AID 1107); conditions: small-molecule microarray binding, higher = more signal;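 also: mouse activin A protein probed at 4.33 µg/mL on printed slides; score merges bound-protein fluorescence near 667 nm with spot signal-to-noise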

Follistatin-related protein 3 (Homo sapiens), sequence (O95633 whole entry, looked up): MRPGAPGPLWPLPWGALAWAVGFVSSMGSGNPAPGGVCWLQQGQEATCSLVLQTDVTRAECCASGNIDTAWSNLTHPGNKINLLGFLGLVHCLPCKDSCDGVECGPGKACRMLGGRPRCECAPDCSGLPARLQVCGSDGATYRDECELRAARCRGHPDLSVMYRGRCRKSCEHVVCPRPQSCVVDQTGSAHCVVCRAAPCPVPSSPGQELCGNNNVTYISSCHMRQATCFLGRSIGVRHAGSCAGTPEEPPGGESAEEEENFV
Epidermal growth factor receptor (Homo sapiens), sequence (P00533 whole entry, looked up): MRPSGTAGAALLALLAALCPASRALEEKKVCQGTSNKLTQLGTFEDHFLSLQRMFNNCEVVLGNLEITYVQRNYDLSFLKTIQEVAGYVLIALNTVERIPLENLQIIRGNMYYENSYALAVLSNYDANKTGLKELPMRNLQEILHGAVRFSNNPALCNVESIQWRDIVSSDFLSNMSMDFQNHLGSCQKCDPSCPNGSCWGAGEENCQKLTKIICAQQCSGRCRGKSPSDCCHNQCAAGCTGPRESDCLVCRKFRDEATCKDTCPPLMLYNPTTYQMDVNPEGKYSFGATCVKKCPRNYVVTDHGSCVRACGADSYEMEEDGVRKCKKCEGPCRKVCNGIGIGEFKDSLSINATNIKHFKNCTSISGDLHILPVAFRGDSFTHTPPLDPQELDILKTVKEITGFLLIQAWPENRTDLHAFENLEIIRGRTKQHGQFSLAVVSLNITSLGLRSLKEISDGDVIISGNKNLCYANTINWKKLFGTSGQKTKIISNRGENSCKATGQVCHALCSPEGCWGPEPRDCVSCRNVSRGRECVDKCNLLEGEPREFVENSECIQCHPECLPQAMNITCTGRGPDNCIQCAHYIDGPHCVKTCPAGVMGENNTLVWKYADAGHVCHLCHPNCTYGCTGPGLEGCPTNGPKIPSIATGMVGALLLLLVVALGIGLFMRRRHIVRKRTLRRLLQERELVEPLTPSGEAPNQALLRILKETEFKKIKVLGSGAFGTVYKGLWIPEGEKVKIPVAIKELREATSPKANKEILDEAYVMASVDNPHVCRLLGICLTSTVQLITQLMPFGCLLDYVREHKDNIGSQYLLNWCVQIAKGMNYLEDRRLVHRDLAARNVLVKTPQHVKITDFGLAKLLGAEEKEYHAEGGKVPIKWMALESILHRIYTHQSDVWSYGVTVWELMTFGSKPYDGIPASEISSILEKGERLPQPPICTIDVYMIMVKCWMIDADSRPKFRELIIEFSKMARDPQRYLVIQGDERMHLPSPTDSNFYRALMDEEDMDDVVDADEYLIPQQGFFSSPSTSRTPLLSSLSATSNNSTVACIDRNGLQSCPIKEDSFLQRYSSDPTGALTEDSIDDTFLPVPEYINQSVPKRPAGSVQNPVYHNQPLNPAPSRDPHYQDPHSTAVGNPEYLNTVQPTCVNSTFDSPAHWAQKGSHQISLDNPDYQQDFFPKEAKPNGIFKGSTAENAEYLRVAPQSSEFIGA
Fibroblast growth factor 10 (Homo sapiens), sequence (O15520 whole entry, looked up): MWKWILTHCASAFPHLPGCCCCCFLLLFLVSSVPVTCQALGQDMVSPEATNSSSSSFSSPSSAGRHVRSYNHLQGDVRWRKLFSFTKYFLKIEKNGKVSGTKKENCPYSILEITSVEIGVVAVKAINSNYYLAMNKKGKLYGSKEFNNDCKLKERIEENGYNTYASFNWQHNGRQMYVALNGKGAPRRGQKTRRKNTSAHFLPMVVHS
Torsin-1A-interacting protein 2 (Homo sapiens), sequence (Q8NFQ8 whole entry, looked up): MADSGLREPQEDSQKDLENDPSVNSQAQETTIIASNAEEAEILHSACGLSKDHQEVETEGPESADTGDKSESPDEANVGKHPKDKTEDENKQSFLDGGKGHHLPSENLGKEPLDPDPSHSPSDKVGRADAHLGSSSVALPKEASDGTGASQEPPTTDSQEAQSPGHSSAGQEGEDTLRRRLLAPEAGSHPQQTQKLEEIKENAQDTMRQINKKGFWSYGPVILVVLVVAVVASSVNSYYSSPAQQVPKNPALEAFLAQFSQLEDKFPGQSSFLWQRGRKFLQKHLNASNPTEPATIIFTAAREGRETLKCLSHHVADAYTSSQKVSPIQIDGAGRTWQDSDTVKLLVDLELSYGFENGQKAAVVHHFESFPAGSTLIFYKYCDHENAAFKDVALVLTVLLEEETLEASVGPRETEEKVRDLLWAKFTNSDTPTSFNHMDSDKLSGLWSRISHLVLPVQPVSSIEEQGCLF
Neurogenic locus notch homolog protein 3 (Homo sapiens), sequence (Q9UM47 whole entry, looked up): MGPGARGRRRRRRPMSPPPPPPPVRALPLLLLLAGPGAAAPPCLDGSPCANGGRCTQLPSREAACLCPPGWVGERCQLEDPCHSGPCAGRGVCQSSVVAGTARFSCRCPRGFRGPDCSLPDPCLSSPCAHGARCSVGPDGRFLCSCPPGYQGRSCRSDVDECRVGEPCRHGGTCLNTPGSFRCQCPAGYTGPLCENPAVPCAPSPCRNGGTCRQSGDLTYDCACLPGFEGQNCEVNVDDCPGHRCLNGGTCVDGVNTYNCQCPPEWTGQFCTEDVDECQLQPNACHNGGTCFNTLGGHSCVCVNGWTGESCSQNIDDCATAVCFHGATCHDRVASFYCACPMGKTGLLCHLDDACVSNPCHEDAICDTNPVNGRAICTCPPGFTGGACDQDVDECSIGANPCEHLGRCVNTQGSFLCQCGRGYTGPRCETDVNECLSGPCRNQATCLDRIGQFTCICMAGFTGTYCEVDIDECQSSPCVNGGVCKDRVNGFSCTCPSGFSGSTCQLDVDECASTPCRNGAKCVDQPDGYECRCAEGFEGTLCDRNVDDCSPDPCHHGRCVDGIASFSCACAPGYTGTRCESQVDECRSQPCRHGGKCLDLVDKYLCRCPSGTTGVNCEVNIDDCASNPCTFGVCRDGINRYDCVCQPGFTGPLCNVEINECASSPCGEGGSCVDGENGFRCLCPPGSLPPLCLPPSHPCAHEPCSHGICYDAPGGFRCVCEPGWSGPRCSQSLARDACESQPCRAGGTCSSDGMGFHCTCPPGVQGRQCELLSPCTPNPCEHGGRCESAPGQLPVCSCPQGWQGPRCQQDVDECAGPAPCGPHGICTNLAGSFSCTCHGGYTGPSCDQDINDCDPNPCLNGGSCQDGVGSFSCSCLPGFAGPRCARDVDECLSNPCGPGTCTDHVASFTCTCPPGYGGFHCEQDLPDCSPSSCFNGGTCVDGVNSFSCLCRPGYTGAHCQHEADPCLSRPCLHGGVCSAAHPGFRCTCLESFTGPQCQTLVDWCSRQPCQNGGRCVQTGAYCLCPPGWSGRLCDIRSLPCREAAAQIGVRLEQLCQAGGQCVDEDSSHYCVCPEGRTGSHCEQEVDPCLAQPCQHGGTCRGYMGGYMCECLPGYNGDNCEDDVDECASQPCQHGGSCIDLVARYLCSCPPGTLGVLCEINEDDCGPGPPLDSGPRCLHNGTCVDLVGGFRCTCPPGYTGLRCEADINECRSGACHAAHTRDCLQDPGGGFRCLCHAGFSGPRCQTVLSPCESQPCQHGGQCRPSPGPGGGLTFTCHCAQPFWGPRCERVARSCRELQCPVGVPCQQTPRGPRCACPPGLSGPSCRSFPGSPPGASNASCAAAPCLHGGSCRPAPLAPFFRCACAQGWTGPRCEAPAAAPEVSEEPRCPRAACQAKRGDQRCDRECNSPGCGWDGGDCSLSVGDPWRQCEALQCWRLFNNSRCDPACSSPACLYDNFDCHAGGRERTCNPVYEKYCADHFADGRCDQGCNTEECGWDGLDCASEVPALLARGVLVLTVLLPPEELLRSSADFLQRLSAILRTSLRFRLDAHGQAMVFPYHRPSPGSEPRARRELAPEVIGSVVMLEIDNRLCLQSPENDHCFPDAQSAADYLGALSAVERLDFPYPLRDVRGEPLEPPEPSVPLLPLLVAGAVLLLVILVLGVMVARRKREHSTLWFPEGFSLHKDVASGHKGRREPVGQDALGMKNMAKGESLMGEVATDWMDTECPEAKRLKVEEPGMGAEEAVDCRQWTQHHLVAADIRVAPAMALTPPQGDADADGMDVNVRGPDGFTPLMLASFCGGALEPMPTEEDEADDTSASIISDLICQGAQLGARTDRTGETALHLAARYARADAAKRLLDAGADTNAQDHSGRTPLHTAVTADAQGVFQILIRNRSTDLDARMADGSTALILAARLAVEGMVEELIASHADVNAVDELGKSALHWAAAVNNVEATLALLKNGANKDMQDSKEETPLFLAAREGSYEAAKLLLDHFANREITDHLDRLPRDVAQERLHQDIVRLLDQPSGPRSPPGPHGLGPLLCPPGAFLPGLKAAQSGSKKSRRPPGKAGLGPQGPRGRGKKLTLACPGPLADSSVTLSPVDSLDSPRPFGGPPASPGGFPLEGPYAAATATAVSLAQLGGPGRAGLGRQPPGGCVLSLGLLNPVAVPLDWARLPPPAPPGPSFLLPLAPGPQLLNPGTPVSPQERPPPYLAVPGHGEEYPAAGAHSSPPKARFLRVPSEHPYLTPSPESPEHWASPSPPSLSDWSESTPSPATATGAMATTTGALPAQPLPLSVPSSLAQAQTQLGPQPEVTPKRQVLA
Dickkopf-related protein 1 (Homo sapiens), sequence (O94907 whole entry, looked up): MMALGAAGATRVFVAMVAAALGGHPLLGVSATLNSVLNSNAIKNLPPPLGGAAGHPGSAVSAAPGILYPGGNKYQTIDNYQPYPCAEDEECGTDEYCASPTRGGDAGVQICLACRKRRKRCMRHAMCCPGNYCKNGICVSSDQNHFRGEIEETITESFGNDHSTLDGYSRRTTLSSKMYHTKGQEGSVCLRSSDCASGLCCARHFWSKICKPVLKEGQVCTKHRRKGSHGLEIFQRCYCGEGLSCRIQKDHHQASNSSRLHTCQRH

| Structure (SMILES) | composite z-score [1] | z-score [2] | z-score [3] | z-score [4] | composite z-score [5] | z-score [6] | composite z-score [7] | composite z-score [8] | composite z-score [9] | composite z-score [10] | composite z-score [11] | composite z-score [12] | composite z-score [13] | z-score [14] | composite z-score [15] | composite z-score [16] | composite z-score [17] | composite z-score [18] | composite z-score [19] | composite z-score [20] |
| --- | --- | --- | --- | --- | --- | --- | --- | --- | --- | --- | --- | --- | --- | --- | --- | --- | --- | --- | --- | --- |
| C=CCN1C(=O)[C@]2(COC(c3ccc(OCCCO)cc3)=N2)Cc2ccccc21 | 1.36 | -2.32 (inactive) | -5.3 (inactive) | -1.78 (inactive) | 3.21 | 1.09 (inactive) | 0.0914 | 0.044 | 0.801 | -0.163 | 1.31 | 0.16 | 0.946 | -0.556 (inactive) | 0.261 | 0.678 | 0.145 | 0.232 | -0.169 | 1.13 |
| COC(=O)[C@@]1(Cc2ccc(OC)cc2)[C@H]2c3cc(C(=O)N(C)C)n(Cc4ccc(OC)c(OC)c4)c3C[C@H]2CN1C(=O)c1ccccc1 | 1.58 | 1.04 (inactive) | 2.35 (inactive) | 4.24 (inactive) | 3.65 | -0.841 (inactive) | 0.401 | -0.356 | 1.03 | 0.288 | 0.851 | 0.476 | 1.16 | -2.25 (inactive) | 0.81 | 1.28 | 0.149 | 0.943 | -0.649 | 0.807 |
| O=C1OCC=C[C@H]2OC34C=CCN(c5ccc6ccccc6c5)C(=O)[C@H]3N(CCO)C(=O)[C@@H]4[C@@H]12 (stereo not given in full) | 0.491 | 0.689 (inactive) | 0.0739 (inactive) | -0.409 (inactive) | 0.951 | -0.746 (inactive) | -0.0841 | -1.58 | -0.127 | -0.281 | 1.07 | 0.134 | 0.947 | -0.461 (inactive) | -0.455 | -0.657 | -1.49 | -1.33 | -2.42 | 0.589 |
| COc1ccc([Si](C)(C)[C@H]2[C@H](CC(=O)N3CCC[C@H]3CO)O[C@@]3(C(=O)N(c4ccccc4)c4ccccc43)[C@@H]2C)cc1 | 0.258 | -1.85 (inactive) | -0.841 (inactive) | -1.27 (inactive) | 0.958 | 2.45 (inactive) | -0.0651 | 0.285 | 0.125 | -0.15 | 1.28 | -0.344 | -0.28 | -1.82 (inactive) | -0.174 | -0.828 | 0.138 | 0.051 | 0.487 | 0.581 |
| COC(=O)[C@@]1(Cc2ccc(F)cc2)[C@H]2c3cc(C(=O)N(C)C)n(Cc4ccccn4)c3C[C@H]2CN1C(=O)c1ccccc1 | 0.837 | -0.602 (inactive) | -0.306 (inactive) | -0.545 (inactive) | 3.7 | -0.0591 (inactive) | -0.153 | 0.321 | 1.01 | 0.533 | 1.19 | 1.37 | 1.14 | -2.82 (inactive) | 0.214 | 1.08 | 0.328 | 0.706 | 0.116 | 1.24 |
